Screens (PubChem BioAssay)
The list is not random: actives were taken first. Their share in the collection is about 7.6%.
ELG1 DNA repair = blocks ELG1-dependent DNA repair in HEK293T cells | AID 504467 | 330,000 compounds, 2.3% hits | HEK293T ELG1-luciferase reporter, luminescence, 16 h; DNA damage induced by 5-fluorouridine | Potency, µM (highest dose often 46.1 µM), for inactives: at the top dose activity change, negative = inhibition, usual class: inhibitors; note: potency is the fitted concentration of half-maximal effect; % is set by controls: 0 for no effect and ±100 for the full control effect; nearly all actives have a fitted effect of over 55% in size
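Reporter activity after DNA damage by 5-fluorouridine is monitored. Compound-treated cells incubate 16 hr at 37 °C, then ONE-Glo is added for 30 min before luminescence reading.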
RORg inh = inhibitors of mouse ROR gamma transcriptional activity; 310,000 compounds, 5.4% hits; P51450; Potency, µM (top dose mostly 53.6 µM), without a hit: top-dose activity change, negative = inhibition, usual class: inhibitors; AID 2551; Drosophila S2 Gal4-RORgamma UAS-luciferase reporter, 20 h; note: potency is the fitted concentration of half-maximal effect; % is set by controls: 0 for no effect and ±100 for the full control effect; nearly all actives have a fitted effect of over 60% in size
Target sequence (P51450 whole entry, looked up, the tested form may be a part): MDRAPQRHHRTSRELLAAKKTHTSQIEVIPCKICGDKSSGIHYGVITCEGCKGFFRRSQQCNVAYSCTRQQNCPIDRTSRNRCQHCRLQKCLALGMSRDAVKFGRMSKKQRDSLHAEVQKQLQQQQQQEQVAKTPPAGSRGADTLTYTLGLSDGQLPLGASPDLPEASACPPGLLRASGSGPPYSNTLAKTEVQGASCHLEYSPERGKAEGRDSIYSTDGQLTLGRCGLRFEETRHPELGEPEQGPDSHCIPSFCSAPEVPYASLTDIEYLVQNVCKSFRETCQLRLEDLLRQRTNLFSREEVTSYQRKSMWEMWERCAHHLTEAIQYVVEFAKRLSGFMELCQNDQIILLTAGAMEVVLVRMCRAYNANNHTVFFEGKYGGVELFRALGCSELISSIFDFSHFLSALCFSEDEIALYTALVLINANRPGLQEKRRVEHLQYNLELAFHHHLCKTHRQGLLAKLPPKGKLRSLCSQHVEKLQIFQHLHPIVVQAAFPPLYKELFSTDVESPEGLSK
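Read-out: Photinus luciferase luminescence; inhibitors lower reporter signal. Insect Schneider cells with Gal4-ROR gamma fusion under metallothionein promoter, UAS reporter; 700 uM final copper sulfate induction, 20 hr, ambient temperature.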
Giardia killer = kills Giardia lamblia | activity change, % at 7.66 µM, hits read low | Giardia lamblia trophozoite viability | 340,000 compounds, 0.15% hits; in the data active = activity change below about -80%; inconclusive = between about -30% and that limit;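 note: parasites exposed to compound for two days anaerobically before the ATP read; % is set by controls: 0 for no effect and ±100 for the full control effect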
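Trophozoite viability was measured as ATP-dependent luminescence, read 15-30 min after reagent addition. Before that, parasites at 100 cells/well were exposed to compounds for 48 h, anaerobically, at 37 deg C.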
VP16 counter = inhibits Gal4-VP16 luciferase reporter, ROR gamma counter-screen; Drosophila S2 Gal4-VP16 UAS-luciferase, luminescence, 20 h; Potency, µM (top dose mostly 53.6 µM), without a hit: at the top dose activity, negative = inhibition, hits mostly inhibitors; 310,000 compounds, 3.5% hits; AID 2546;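 note: Gal4-VP16 expression switched on by copper sulfate through the metallothionein promoter; potency is the fitted concentration of half-maximal effect; % is set by controls: 0 for no effect and ±100 for the full control effect; nearly all actives have a fitted effect of over 50% in size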
p53 reactivation = restores transcriptional activity of mutant p53; 320,000 compounds, 0.063% hits; H1299 p53-A138V BP100-luciferase reporter, luminescence, 24 h; Potency, µM (doses to about 92.2 µM), for inactives: top-dose activity change, positive = activation, most hits filed as activators; note: potency is the fitted concentration of half-maximal effect; % of control where 0% means no effect; nearly all actives have a fitted effect of over 45% in size
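H1299 (p53-null), stable ts p53-A138V + BP100-Luc; 1000 cells/well, Opti-MEM/10% FBS; cpd 4 pt, 1:5; 24 h, 37 deg C, 5% CO2; detection reagent 10 min RT; luminescence.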
BRCA1 expr act = activators of BRCA1 expression; AID 624202; 380,000 compounds, 1.1% hits; Potency, µM (series often up to 46.1 µM), for inactives: top-dose activation, actives largely listed as activators; MCF7-BRCA1-FFLuc reporter, luminescence, 48 h; response scale: scaled: vehicle 0%, 10 µM genistein 100%; note: potency is the fitted concentration of half-maximal effect; nearly all actives have a fitted effect of over 80% in size
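Reporter cells (MCF7, BRCA1 promoter-firefly luciferase) received library compounds across a concentration series for 48 h. End-point luminescence was measured and concentration-effect curves derived after normalization.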
The depositor's hits bear a star; ? = inconclusive; / = not tested or not shown; [ ] = remark or other dose. Unless noted, calls come from the whole dose curve; as a rule, active = well fitted curve in the direction sought with a large enough effect; inconclusive = small, poorly fitted or top-dose-only effect, or another doubt; inactive = no such curve, though single readings can be large; an effect the other way counts as inactive or inconclusive.

SMILES	ELG1 DNA repair	RORg inh	Giardia killer	VP16 counter	p53 reactivation	BRCA1 expr act
COC(=O)c1ccc2c(c1)N(Cc1cc(C)ccc1C)C(=O)c1ccccc1S2=O (configuration not stated)	3.3%	-16.1%	/	-2.2%	2.8%	/
O=C(CNC(=S)NC(=O)c1ccc(F)cc1)c1ccccc1	22.5%	11.2µM*	-27.5	-17.3%	3.6%	27.9%
CCN1C(=O)[C@H]2[C@@H](c3ccc(OC)cc3)N[C@]3(CCCN(Cc4ccc(Cl)cc4)C3=O)[C@H]2C1=O	/	/	/	/	/	9.5%
Cc1ccc(S(=O)(=O)CNC(=S)c2cccc(C)c2)cc1	-8.2%	12.6µM*	1.7	?	0.9%	2.7%
Fc1cccc(-c2cc3nc(-c4ccccc4)cc(N4CCC5(CC4)OCCO5)n3n2)c1	23.1µM*	18.9%	-1.7	-8.6%	-2.8%	-25.4%
C/C(CCc1ccc2c(c1)OCO2)=N\NC(=O)c1ccc(C)cc1C	?	0.6%	11.5	-2.5%	4.4%	38.7%
CN1/C(=C\C(=O)COC(=O)c2ccc(O)c(O)c2)C(C)(C)c2ccccc21	20.6µM*	?	-13.4	?	0.7%	-60.0%
CCCOc1ccc(C2=NNC(c3cccs3)=Nc3ccc(OC)cc32)cc1	16.4µM*	20.7%	-8.2	-3.5%	?	7.2%
CN1Cc2sc(NC(=S)NC(=O)c3ccccc3)c(C#N)c2CC1(C)C	?	3.16µM*	2.5	?	0.6%	-33.6%
CSc1cccc(NC(=S)NC(=O)CCc2ccccc2)c1	?	3.16µM*	-10.1	8.91µM*	8.4%	0.0%
CCOC(=O)N/N=C1/C[C@@H](O)[C@@H](O)[C@@H]2[C@H]3C(=O)N(c4ccc(F)cc4F)C(=O)[C@@H]3CC[C@@H]12	/	3.0%[10 µM]	/	2.8%[10 µM]	/	/
O=c1c2ccccc2nc(-c2ccccc2Cl)n1O	-6.0%	10µM*	-5.3	?	-1.8%	-20.9%
Clc1ccccc1CONc1ncnc2nonc12	?	?	17.6	-5.5%	28.5%	10µM*
CC(C)(C)OC(=O)N/N=C/c1cc(N=Nc2ccccc2)ccc1O	?	3.98µM*	-0.8	5.62µM*	21.0%	-24.3%
S=C(Nc1ccc(Cl)c(Cl)c1)NC1CCN(Cc2ccccc2)CC1	?	?	-10.2	35.5µM*	-22.0%	-84.1%
O=[N+]([O-])c1nn(-c2ccc3c(c2)OCCO3)n(O)c1=NC1CCN(Cc2ccccc2)CC1	?	-20.6%	-82.3*	?	15.6%	37.3%
CC(C)c1nc(SCC(=O)Nc2ccc([N+](=O)[O-])cc2Br)n[nH]1	?	2.5%	-8.8	-8.8%	-1.5%	-18.0%
N#CCOc1ccc2oc(-c3ccco3)cc(=O)c2c1	?	23.9%	/	10.3%	-3.7%	/
CN1/C(=C\C(=O)COC(=O)c2ccc(O)cc2)C(C)(C)c2ccccc21	20.6µM*	21.9%	3.3	?	-2.6%	-31.3%
O=C(Cc1ccc(-c2ccccc2)cc1)NNC(=S)NCc1ccco1	?	5.62µM*	-4.6	?	-2.4%	-21.8%
CC1CC(C)CN(CC(=O)NCCc2ccc(S(N)(=O)=O)cc2)C1 (configuration not stated)	6.7%	-15.8%	13.3	-0.7%	6.0%	-2.4%
Cc1cccc(N2CCN(C(=O)c3ccc(CS(=O)(=O)c4ccccc4C)o3)CC2C)c1 (configuration not stated)	9.2µM*	14.7%	-3.8	?	0.9%	-0.9%[1.84 µM]
NC(=O)N/N=C\c1cc(Br)ccc1O	2.7%	-16.1%	-12.5	-21.6%	4.5%	-27.2%
Cc1cc(-n2c(SCC(=O)Nc3ccc(F)c(F)c3)nc3n[nH]c(C)c3c2=N)ccc1Cl	0.0%	-44.0%	1.1	?	3.6%	-3.0%
COc1ccc(OC)c(NC(=S)N2CCN(c3ccccn3)CC2)c1	1.5%	-18.0%	-1.8	4.6%	9.6%	0.0%
